The campaign covered roughly 5,500 compounds. About 2,000 (36%) were called active. Roughly 18% stayed inconclusive and do not appear here. Cut-off read from the data, not from the text of the source: active = normalized growth mostly below about 0.91 (no sharp cut-off); inconclusive = no clear call, values can overlap the other calls; inactive = mostly above about 0.92. The list shows a part of the results.
Test: chemical genetic growth profiling, strain panel (AID 1159580);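 note: tested at 20 µM; growth read once vehicle control cultures reached saturation at 30 °C; 1 = growth at the plate median or of vehicle wells; lower values mean less growth of the strain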
Details: S. cerevisiae deletion strains, growth OD
[1] = locus YAL013W, strain DEP1, hits give low values
[2] = locus YNL153C, strain GIM3, hits give low values
[3] = locus YPL055C, strain LGE1, hits give low values
[4] = locus YCL061C, strain MRC1, hits give low values
[5] = locus YHR030C, strain SLT2, hits give low values
[6] = locus YJL187C, strain SWE1, hits give low values

Measured: normalized growth

N[C@@]1(C(=O)O)CC[C@@H](C(=O)O)C1
inactive: [1] 1.02 | locus YAL040C, strain CLN3, hits give low values 1.01 | locus YCL061C, strain MRC1 (second series), hits give low values 1 | locus YDR363W, strain ESC2, hits give low values 1.04 | locus YER002W, strain NOP16, hits give low values 1.01 | locus YGR229C, strain SMI1, hits give low values 1.03 | [2] 1 | locus YNL175C, strain NOP13, hits give low values 1.01 | locus YNL197C, strain WHI3, hits give low values 1.02 | locus YNL224C, strain SQS1, hits give low values 1.02 | locus YOR083W, strain WHI5 (second series), hits give low values 1.01 | [3] 1.02

N#C/C(=C\Nc1ccc2c(c1)OCCO2)S(=O)(=O)c1ccc(C(F)(F)F)cn1
active: [5] 0.593 | [6] 0.733 | locus YLR085C, strain ARP6, hits give low values 0.742 | locus YNL298W, strain CLA4 (second series), hits give low values 0.835
inactive: [1] 0.985 | locus YBR229C, strain ROT2, hits give low values 1 | [4] 1.03 | locus YDL101C, strain DUN1, hits give low values 0.995 | locus YDL134C, strain PPH21, hits give low values 1 | locus YDR150W, strain NUM1, hits give low values 1.01 | locus YEL061C, strain CIN8, hits give low values 0.974 | locus YGR078C, strain PAC10, hits give low values 1.02 | locus YHR087W, strain rtc3, hits give low values 1.01 | locus YJR043C, strain POL32, hits give low values 1.02 | locus YJR075W, strain HOC1, hits give low values 1.02 | locus YKL190W, strain CNB1, hits give low values 0.98 | locus YLR039C, strain RIC1, hits give low values 1.02 | locus YLR058C, strain SHM2 (second series), hits give low values 1 | locus YLR262C, strain YPT6, hits give low values 1.01 | locus YML094W, strain GIM5, hits give low values 0.906 | locus YMR219W, strain ESC1, hits give low values 0.993 | locus YMR263W, strain SAP30, hits give low values 1.02 | [2] 1.02 | locus YNL322C, strain KRE1, hits give low values 0.996 | locus YNR030W, strain Alg12, hits give low values 0.978 | [3] 1.11 | locus YPL241C, strain CIN2, hits give low values 0.966 | locus YPR135W, strain CTF4, hits give low values 1.06

O=C(O)c1cccc(O)c1O
inactive: locus YAL021C, strain ccr4, hits give low values 1.02 | locus YAL026C, strain drs2, hits give low values 1.02 | locus YAL030W, strain snc1, hits give low values 1.01 | locus YBL061C, strain skt5, hits give low values 1.03 | locus YBR009C, strain hhf1, hits give low values 1.02 | locus YBR023C, strain chs3, hits give low values 1.02 | locus YBR171W, strain sec66, hits give low values 1.03 | locus YBR231C, strain swc5, hits give low values 1.02 | locus YBR279W, strain paf1, hits give low values 1.02 | locus YCL011C, strain gbp2, hits give low values 1.02 | locus YCL016C, strain dcc1, hits give low values 1.01 | [4] 1.01 | locus YCL069W, strain vba3, hits give low values 1.02 | locus YCR088W, strain abp1, hits give low values 1.02 | locus YDL005C, strain med2, hits give low values 1.02 | locus YDL040C, strain nat1, hits give low values 1.02 | locus YDR001C, strain nth1, hits give low values 1.02 | locus YDR069C, strain doa4, hits give low values 1.02 | locus YDR137W, strain rgp1, hits give low values 1.02 | locus YDR159W, strain sac3, hits give low values 1.03 | locus YDR195W, strain ref2 0.997 | locus YDR297W, strain sur2, hits give low values 1.02 | locus YDR334W, strain swr1, hits give low values 1.02 | locus YDR335W, strain msn5, hits give low values 1.02 | locus YDR392W, strain spt3, hits give low values 1.04 | locus YEL003W, strain gim4, hits give low values 1.02 | locus YEL037C, strain rad23, hits give low values 1.02 | locus YEL061C, strain CIN8 (second series), hits give low values 1.02 | locus YER015W, strain faa2, hits give low values 1.03 | locus YER016W, strain bim1, hits give low values 1.01 | locus YER111C, strain swi4, hits give low values 1.03 | locus YER155C, strain BEM2 (second series), hits give low values 1.04 | locus YFR010W, strain ubp6, hits give low values 1.02 | locus YGL167C, strain pmr1, hits give low values 1.02 | locus YGL173C, strain kem1, hits give low values 1.03 | locus YGL227W, strain vid30, hits give low values 1.03 | locus YGL240W, strain doc1, hits give low values 1.02 | locus YGL253W, strain hxk2, hits give low values 1.02 | locus YHR013C, strain ard1, hits give low values 1.02 | locus YHR027C, strain rpn1, hits give low values 1.01 | [5] 1.06 | locus YHR079C, strain IRE1, hits give low values 1.03 | locus YHR142W, strain chs7, hits give low values 1.01 | locus YJL092W, strain hpr5, hits give low values 1.02 | locus YJL095W, strain BCK1 (second series), hits give low values 1.01 | locus YJL095W, strain BCK1, hits give low values 1.03 | locus YJL115W, strain asf1, hits give low values 1.03 | locus YJL129C, strain trk1, hits give low values 1.04 | locus YJL154C, strain vps35, hits give low values 1.02 | locus YJL164C, strain tpk1, hits give low values 1 | locus YJL166W, strain qcr8, hits give low values 1.02 | [6] 1.03 | locus YJR066W, strain TOR1, hits give low values 0.99 | locus YKL160W, strain elf1, hits give low values 1.03 | locus YKR026C, strain gcn3, hits give low values 1.03 | locus YKR091W, strain srl3, hits give low values 1.02 | locus YLL001W, strain dnm1, hits give low values 1.02 | locus YLL026W, hits give low values 1.02 | locus YLL041C, strain sdh2, hits give low values 1.02 | locus YLR027C, strain aat2, hits give low values 1.01 | locus YLR113W, strain HOG1, hits give low values 1.06 | locus YLR221C, strain rsa3, hits give low values 1.01 | locus YLR258W, strain gsy2, hits give low values 1.02 | locus YLR262C, strain YPT6 (second series), hits give low values 1.02 | locus YLR320W, strain mms22, hits give low values 1.03 | locus YLR342W, strain FKS1, hits give low values 1.03 | locus YLR357W, strain rsc2, hits give low values 1.01 | locus YLR370C, strain arc18, hits give low values 1.01 | locus YLR384C, strain iki3, hits give low values 1.02 | locus YML120C, strain ndi1, hits give low values 1.01 | locus YMR058W, strain fet3, hits give low values 1.02 | locus YMR125W, strain sto1, hits give low values 1.04 | locus YMR129W, hits give low values 1.03 | locus YMR205C, strain PFK2, hits give low values 1.03 | locus YMR231W, strain pep5, hits give low values 1.02 | locus YNL071W, strain lat1, hits give low values 1.01 | locus YNL183C, strain NPR1, hits give low values 0.987 | locus YNL209W, strain ssb2, hits give low values 1.02 | locus YNL248C, strain rpa49, hits give low values 1.01 | locus YNL322C, strain KRE1 (second series), hits give low values 1.02 | locus YNR049C, strain mso1, hits give low values 1.02 | locus YOR001W, strain rrp6, hits give low values 1.03 | locus YOR070C, strain gyp1, hits give low values 1.02 | locus YOR080W, strain dia2, hits give low values 1.02 | locus YOR083W, strain WHI5, hits give low values 1.03 | locus YOR106W, strain vam3, hits give low values 1.02 | locus YOR231W, strain MKK1, hits give low values 1.05 | locus YOR265W, strain rbl2, hits give low values 1.01 | locus YOR270C, strain vph1, hits give low values 1.05 | locus YOR290C, strain snf2, hits give low values 1.03 | locus YPL051W, strain arl3, hits give low values 1.02 | locus YPL078C, strain atp4, hits give low values 1.03 | locus YPL106C, strain sse1, hits give low values 1.02 | locus YPL240C, strain hsp82, hits give low values 1.03 | locus YPL256C, strain CLN2, hits give low values 1.05
